Among all 68,000 compounds or so, about 2,700 (4%) showed an effect of 50% or more. The sample holds strong results, similar compounds and a random draw of the others, so the mix is not that of the screen.
Test system: Plasmodium berghei
Assay: Screen against P. berghei liver stage (PbLuc), transformed with Luciferase, at 2uM
Assay type: functional, HepG2
Conditions: tested at 2 uM

| SMILES | INHIBITION |
| --- | --- |
| CC(C)n1nnnc1-c1ccc(NC(=O)CC(F)(F)F)cc1F | -16.15% |
| COCc1c(C(=O)N2CCCC(C(=O)c3ccccc3)C2)noc1C (configuration not stated) | 10.1% |
| Cc1nn(CC(=O)NCCc2ccncc2)c(=O)n1Cc1ccccc1 | 53.98% |
| CCc1nc(-c2ccc(C(=O)N3CCC4(CC3)OCCO4)cc2)no1 | 59.75% |
| Cc1nccc(NCc2cncc3c2CCN(CC2CCOC2)C3)n1 (configuration not stated) | 22.23% |
| COc1ccc(C(=O)NC2CC2)c(OC2CCN(C(C)CO)CC2)c1 (configuration not stated) | -8.53% |
| Cc1cnn(C2CN(CC(O)COc3ccc(C#N)cc3)C2)c1 (configuration not stated) | -2.84% |
| CC(=O)NCCNC(=O)C1(Oc2cccnc2C)CCNCC1 | 53.19% |
| Cc1ccc(N2CC3(COCCN(Cc4ccccn4)C3)OCC2=O)s1 (configuration not stated) | 40% |
| CCc1nc(C2CCCN(C(=O)c3ccc4[nH]cnc4c3)C2)no1 (configuration not stated) | 52.52% |
| Cc1ccc(C)c(OCc2cc(C(=O)N(C)Cc3cnn(C)c3)no2)c1 | 28.17% |
| O=c1cc(C2CCNCC2)nc(CCc2ccccn2)[nH]1 | 15.92% |
| Cc1noc(CN(C)CC2CCCN(CCc3ccc(Cl)cc3)C2)n1 (configuration not stated) | 35.26% |
| Cn1cc(C2CC3(CCN(C(=O)c4cccs4)CC3)NC2=O)cn1 (configuration not stated) | -16.25% |
| COCCC(=O)N1CCCC1c1nc(O)cc(C(C)C)n1 (configuration not stated) | -1.69% |
| CC(C)C(C(=O)N1CCC(Nc2cccnn2)CC1)n1cncn1 (configuration not stated) | -12.48% |
| CNC(=O)c1sccc1S(=O)(=O)NC | 31.27% |
| COC(=O)C(C)Sc1nnnn1C1CCOCC1 (configuration not stated) | -53.55% |
| CN(C)C(C(=O)NCC1(C)COC1)c1cccc(F)c1 (configuration not stated) | -15.77% |
| Cc1cccc(C(=O)NC(C)CN2CCCC2=O)n1 (configuration not stated) | 5.91% |
| CCc1nc(-c2noc3ccc(C(=O)N(C)CCOC)cc23)co1 | 63.23% |
| Cn1cc(S(=O)(=O)NCc2ccsc2)cn1 | -18.65% |

| SMILES | INHIBITION |
| --- | --- |
| C[C@H](C(=O)N1Cc2ccccc2CC2(CCCN2C)C1)c1ccccc1 (some centres not stated) | 29.56% |
| O=C(NCc1cccnc1)[C@@H]1CC[C@@H]2[C@@H](CCN2c2ncc(F)cn2)O1 | 12.7% |
| CCn1cc(-c2cc(C(F)F)n3nc(CCC(=O)O)nc3n2)cn1 | 61.61% |
| COc1c(C2CCCN2C(=O)c2ccnc(N(C)C)c2)c(C)nn1C (configuration not stated) | 30.91% |
| CC(=O)NCC1CCC2(CCN(c3ncc(C)cn3)CC2)O1 (configuration not stated) | 58.03% |
| CCC(C)NC(=O)NCCCn1nc2ccccn2c1=O (configuration not stated) | 55.7% |
| Cc1ccc(CN[C@@H]2COC[C@H]2Cc2cc(C)no2)cc1 | 20.08% |
| COc1cc(C(=O)N(C2CC2)C2CC(=O)NC2=O)ccc1C (configuration not stated) | 11.18% |
| Cc1ncsc1CN(Cc1ccccc1)Cc1ccncc1 | 61.06% |
| CC(C)N1CC(NC(=O)c2ccc(Cl)s2)CC1=O (configuration not stated) | -28.5% |
| CS(=O)(=O)N1C[C@H](C(=O)Nc2cccnc2)[C@@H]2CCO[C@@H]2C1 | 51.27% |
| COC(=O)CCCNC(=O)Nc1ccccc1OC | -3.99% |
| CCS(=O)(=O)CC(=O)NC(C)c1ccccc1Oc1ccccc1 (configuration not stated) | -28.15% |
| CC(C)c1ncncc1C(=O)N1CCN(Cc2ccsc2)CC1 | 58.05% |
| N#CCCn1nc(C(F)(F)F)c2c1CCC2 | 10.83% |
| CCOC(=O)CSc1ccc(-c2nc(CC)no2)cn1 | 46.51% |
| CCc1ncncc1C(=O)N1CCCN(Cc2ccc(C#N)cc2)CC1 | 68.24% |
| NCC1(c2cccc(C(F)(F)F)c2)CCCC1 | 23.45% |
| CC(NC(=O)NCc1cccs1)c1ccc2c(c1)CCC(=O)N2 (configuration not stated) | 16.84% |
| O=C1NCCN1C1CCN(CC(O)c2ccccc2F)CC1 (configuration not stated) | -54.48% |
| COc1cccc(CN2CCc3nc(C(=O)NCC(C)C)sc3CC2)c1 | -4.19% |
| Cc1cc(C(=O)N2CCc3c(ncnc3N3CCOCC3)C2)[nH]n1 | -0.79% |

| SMILES | INHIBITION |
| --- | --- |
| CC(C)N(CCO)C(=O)C1CCC(=O)N(CCc2ccc(Cl)cc2)C1 (configuration not stated) | 17.2% |
| c1ccc2oc(CN3CCCC3c3noc(C4CC4)n3)nc2c1 (configuration not stated) | 63.68% |
| Cn1nc(Br)c2c(NCCCS(N)(=O)=O)ncnc21 | -5.61% |
| CCC(O)Cn1nc(CCSC)nc1-c1ccc2[nH]ccc2c1 (configuration not stated) | 20.45% |
| CCN(CC)S(=O)(=O)N1C[C@H]2CC[C@@H](C1)N(Cc1cscn1)C2=O | 31.51% |
| Cc1cn2nc(N3CCN(Cc4c(C)noc4C)CC3)sc2n1 | -4.99% |
| O=C(CCN1CCOC1=O)Nc1cnn(-c2ccccc2Cl)c1 | 51.46% |
| Nc1ccc(C(=O)N2CCCC(C(=O)CCc3ccccc3)C2)cn1 (configuration not stated) | -62.48% |
| Cc1cc(C(=O)N2CCc3ncnc(N4CCSCC4)c3CC2)[nH]n1 | 64.2% |
| COC1CCN(CCNC(=O)NC(C)c2cccc(Cl)c2)CC1 (configuration not stated) | -23.58% |
| Fc1ccc(CCC2CCCN(Cc3c[nH]cn3)C2)c(F)c1 (configuration not stated) | -20.35% |
| CCn1ccnc1CN1CCN(Cc2cccc(C#N)c2)CC1 | -49.45% |
| CN(C)C(=O)CN1C[C@H]2CCN(Cc3ccccc3)CC[C@H]2S1(=O)=O | -10.78% |
| CC(Sc1nnnn1C1CCOCC1)C(=O)NC1CCCCC1 (configuration not stated) | -33.07% |
| CC(c1cccc(-c2cn(Cc3ccoc3)nn2)c1)N(C)C (configuration not stated) | 28.62% |
| CCCC(=O)N1CCOC2(COCCN(CC(=O)NC)C2)C1 (configuration not stated) | 43.03% |
| CCCc1nc(C(=O)NCCN2CCC(c3ccccc3C)C2)cs1 (configuration not stated) | 6.88% |
| Cn1cc(N2CCN(c3ccc(C#N)c(Cl)c3)CC2=O)cn1 | 52.3% |
| N#Cc1ccc(N2CCC(OC3CCOCC3)CC2)cc1Cl | 26.51% |
| Cc1ccc(CN2Cc3c(C(=O)N(C)C)nn(C)c3C2)s1 | -35.2% |
| CC(C)c1cc(NC(=O)CN2CCCC2Cn2cncn2)on1 (configuration not stated) | -98.79% |
| CCCOC(=O)C(C)Sc1nnnn1C1CCOCC1 (configuration not stated) | 71.4% |

| SMILES | INHIBITION |
| --- | --- |
| CCn1cnnc1CNC(=O)N(C)Cc1ccc2c(c1)OCO2 | -19.35% |
| COCCN1C[C@H]2CN(C(=O)C3CC3)CCN2C1=O | 14.65% |
| CCNc1cc2c(nn1)CCN(C(=O)c1cccc3c1OCO3)C2 | 1.63% |
| CCc1cc(NC2CCN(CC(N)=O)CC2)nc(N2CCCCC2)n1 | -69.81% |
| O=C(C1CCCN(C2CCOCC2)C1)N1CCc2ncccc2C1 (configuration not stated) | 34.71% |
| COc1cc(NC(=O)c2ccccc2F)c(C(=O)N(C)C)cc1OC | 5.52% |
| COC1CCN(C(=O)CC2CCCC2)CC(=O)N(C)c2ccccc21 (configuration not stated) | 8.41% |
| CCS(=O)(=O)CCN1CCCC1c1noc(C)n1 (configuration not stated) | 49.02% |
| CS(=O)(=O)NCC1CCCN(C(=O)Nc2cccc3ccccc23)C1 (configuration not stated) | 58.93% |
| CN(CCn1nc2ccccn2c1=O)CC(=O)NC1CC1 | 16.6% |
| Cc1cccn2c(CNC(C)CCc3ccc(O)cc3)cnc12 (configuration not stated) | -19.78% |
| CN1CCOC(CNCc2csc(C3CCCCC3)n2)C1 (configuration not stated) | 16.84% |
| COc1ccc(N2CCN(C(=O)NC(C)c3nncn3C)CC2)cc1 (configuration not stated) | -11.34% |
| O=S(=O)(NCCn1ccc(-c2cccs2)n1)C1CC1 | -49.59% |
| CC1CN(C(=O)Nc2cc(C(F)(F)F)c[nH]c2=O)CCO1 (configuration not stated) | 28.39% |
| Cc1nn(C)c(C)c1NC(=O)CN1CCc2c(nc(C(C)C)n2C)C1 | -31.89% |
| Cc1nccc([C@@H]2C[C@H]3CN(S(=O)(=O)c4ccccc4)C[C@H]3O2)n1 | 32.41% |
| Cc1ccc(C(=O)N2CCN(Cc3ccsc3)CC2)n1C | 43.52% |
| CNc1cc(C)nc(N2Cc3cnn(Cc4ccc(F)cc4)c3C2)n1 | 52.03% |
| CNS(=O)(=O)c1ccc(CNC(=O)N(C)C(C)COC)cc1 (configuration not stated) | -30.49% |
| CC(C)c1ncncc1C(=O)N1CCN(Cc2cscn2)CC1 | -43.47% |
| CS(=O)(=O)CCN1CCCC1c1noc(C2CC2)n1 (configuration not stated) | 21.83% |

| SMILES | INHIBITION |
| --- | --- |
| CCN(CCO)C(=O)C1CCC(=O)N(CCc2cccc(F)c2)C1 (configuration not stated) | 30.62% |
| Cc1ccc(C(=O)NCCC2CCN(C)CC2)cc1N(C)S(C)(=O)=O | 36.05% |
| CS(=O)(=O)N1CC(c2n[nH]c3ncccc23)C1 | 31.98% |
| Cc1noc(C)c1NC(=O)NC1CCN(C(=O)OC(C)(C)C)CC1 | 11.92% |
| Cc1nc(N2CCC(CN3CCCC3)CC2)c2cnn(C)c2n1 | 7.08% |
| CNC(=O)C1(C)CN(c2nnc(C)c3ccccc23)CCO1 (configuration not stated) | 31.39% |
| Cc1ncc2c(n1)CN(Cc1nc(-c3ccsc3)oc1C)CC2 | 31.05% |
| Cc1nccn1-c1ccc(=O)n(CCNC(=O)c2cccs2)n1 | -47.31% |
| c1cnc(N2CCC(OCCN3CCCCC3)C2)nc1 (configuration not stated) | 56.47% |
| Cc1nc(CNC(=O)NCCC2=CCCC2)oc1C | 67.51% |
| CCc1nc(C2CCCN2C(=O)c2c[nH]c(C)n2)no1 (configuration not stated) | -72.93% |
| O=C(NCC1CC1)C1CCC2(CCN(C(=O)c3cccnc3)CC2)O1 (configuration not stated) | 22.71% |
| COCC(Nc1ncnc2sc(C(=O)O)c(C)c12)c1ccnn1C (configuration not stated) | -1.87% |
| Cc1ccc(C)c(OCc2cc(C(=O)N(C)CC(O)CO)no2)c1 (configuration not stated) | -10.86% |
| Cc1ncc(CN(C)C(=O)Nc2ccc(CN3CCOC3=O)cc2)s1 | 10.61% |
| COc1cccc(C(O)CN2CCN(C(=O)c3ccsc3)CC2)c1 (configuration not stated) | 38.49% |
| COc1ccccc1-c1cc(C(=O)Nc2nc[nH]n2)[nH]n1 | 19.53% |
| Cc1nc(NCc2ccccn2)c2c(n1)c(C)nn2C | -40.15% |
| Cn1cc(CN2CCCC(CCc3ccc(F)cc3F)C2)cn1 (configuration not stated) | 69.71% |

Reference: ChEMBL document CHEMBL4513216, “Probing the Open Global Health Chemical Diversity Library for Multistage-Active Starting Points for Next-Generation Antimalarials” (ACS Infect Dis, 2020)
